Columns and labels:
[1] = tested on: Epidermal growth factor receptor (Homo sapiens), P00533 [T790M]; conditions: at 1 µM
[2] = tested on: Epidermal growth factor receptor (Homo sapiens), P00533 [L858R,T790M]; conditions: at 0.1 µM
[3] = tested on: Epidermal growth factor receptor (Homo sapiens), P00533 [L858R,T790M]; conditions: at 1 µM
[4] = target: Ephrin type-A receptor 2 (Homo sapiens) (UniProt P29317); conditions: at 0.1 µM
[5] = target: Ephrin type-A receptor 2 (Homo sapiens) (UniProt P29317); conditions: at 1 µM
[6] = target: T1, Ephrin type-A receptor 3 (Homo sapiens) (UniProt P29320); conditions: at 0.1 µM
T1 sequence (whole entry): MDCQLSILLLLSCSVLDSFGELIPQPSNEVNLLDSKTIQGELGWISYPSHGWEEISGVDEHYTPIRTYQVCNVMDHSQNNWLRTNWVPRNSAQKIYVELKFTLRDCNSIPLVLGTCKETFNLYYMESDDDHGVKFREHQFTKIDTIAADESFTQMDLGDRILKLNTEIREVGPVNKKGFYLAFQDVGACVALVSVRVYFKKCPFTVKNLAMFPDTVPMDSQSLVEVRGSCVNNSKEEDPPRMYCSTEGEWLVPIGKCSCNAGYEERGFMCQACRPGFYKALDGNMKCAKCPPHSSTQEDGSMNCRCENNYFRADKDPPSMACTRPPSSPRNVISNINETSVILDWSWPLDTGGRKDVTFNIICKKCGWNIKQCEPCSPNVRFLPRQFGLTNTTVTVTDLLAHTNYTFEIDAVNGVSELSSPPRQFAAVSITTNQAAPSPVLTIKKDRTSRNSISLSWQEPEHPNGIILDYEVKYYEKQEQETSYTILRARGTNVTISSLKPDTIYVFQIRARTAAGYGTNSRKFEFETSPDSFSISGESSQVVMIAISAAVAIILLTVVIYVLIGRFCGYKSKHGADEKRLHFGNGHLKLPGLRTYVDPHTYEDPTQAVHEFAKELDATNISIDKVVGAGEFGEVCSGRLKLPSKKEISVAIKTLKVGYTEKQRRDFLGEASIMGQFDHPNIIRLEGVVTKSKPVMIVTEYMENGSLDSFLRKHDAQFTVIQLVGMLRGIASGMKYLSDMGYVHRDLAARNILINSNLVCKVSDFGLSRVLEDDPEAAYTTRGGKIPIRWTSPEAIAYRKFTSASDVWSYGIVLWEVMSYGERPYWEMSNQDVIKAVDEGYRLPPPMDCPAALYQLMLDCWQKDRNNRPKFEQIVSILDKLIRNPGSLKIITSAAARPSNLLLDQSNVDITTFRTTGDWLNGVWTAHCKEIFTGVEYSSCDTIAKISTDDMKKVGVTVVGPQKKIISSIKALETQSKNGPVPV

[7] = target: T1, Ephrin type-A receptor 3 (Homo sapiens); conditions: at 1 µM
[8] = target: Ephrin type-A receptor 4 (Homo sapiens) (UniProt P54764); conditions: at 0.1 µM
[9] = target: Ephrin type-A receptor 4 (Homo sapiens) (UniProt P54764); conditions: at 1 µM
[10] = target: T2, Ephrin type-B receptor 2 (Homo sapiens) (UniProt P29323); conditions: at 0.1 µM
T2 sequence (whole entry): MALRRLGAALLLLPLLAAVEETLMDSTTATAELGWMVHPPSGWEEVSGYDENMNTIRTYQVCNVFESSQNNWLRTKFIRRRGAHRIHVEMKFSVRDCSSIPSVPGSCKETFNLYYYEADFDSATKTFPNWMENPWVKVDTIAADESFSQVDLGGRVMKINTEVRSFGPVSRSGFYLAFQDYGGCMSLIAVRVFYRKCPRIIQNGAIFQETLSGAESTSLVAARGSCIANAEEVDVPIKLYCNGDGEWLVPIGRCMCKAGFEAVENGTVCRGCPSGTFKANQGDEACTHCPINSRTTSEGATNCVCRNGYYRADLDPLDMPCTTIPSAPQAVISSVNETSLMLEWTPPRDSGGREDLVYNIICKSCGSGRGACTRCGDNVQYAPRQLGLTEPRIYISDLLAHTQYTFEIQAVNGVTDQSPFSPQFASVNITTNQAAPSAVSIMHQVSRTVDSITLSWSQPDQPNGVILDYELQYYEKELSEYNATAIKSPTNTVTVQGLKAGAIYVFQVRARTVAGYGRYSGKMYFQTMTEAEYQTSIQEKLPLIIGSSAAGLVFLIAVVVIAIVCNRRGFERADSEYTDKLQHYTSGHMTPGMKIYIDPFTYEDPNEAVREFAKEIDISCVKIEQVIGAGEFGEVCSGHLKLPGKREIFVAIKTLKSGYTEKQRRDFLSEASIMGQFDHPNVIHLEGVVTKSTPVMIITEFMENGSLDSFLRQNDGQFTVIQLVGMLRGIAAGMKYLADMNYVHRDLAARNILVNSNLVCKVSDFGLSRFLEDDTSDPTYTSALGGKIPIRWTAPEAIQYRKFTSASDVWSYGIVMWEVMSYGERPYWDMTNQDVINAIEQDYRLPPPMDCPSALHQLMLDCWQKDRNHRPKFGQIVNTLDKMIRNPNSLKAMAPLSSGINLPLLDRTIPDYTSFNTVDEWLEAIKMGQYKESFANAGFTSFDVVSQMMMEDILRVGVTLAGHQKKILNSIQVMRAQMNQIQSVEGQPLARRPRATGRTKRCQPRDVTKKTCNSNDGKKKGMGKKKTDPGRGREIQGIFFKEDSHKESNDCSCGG

[11] = target: T2, Ephrin type-B receptor 2 (Homo sapiens); conditions: at 1 µM
[12] = target: T3, Ephrin type-B receptor 3 (Homo sapiens) (UniProt P54753); conditions: at 0.1 µM
T3 sequence (whole entry): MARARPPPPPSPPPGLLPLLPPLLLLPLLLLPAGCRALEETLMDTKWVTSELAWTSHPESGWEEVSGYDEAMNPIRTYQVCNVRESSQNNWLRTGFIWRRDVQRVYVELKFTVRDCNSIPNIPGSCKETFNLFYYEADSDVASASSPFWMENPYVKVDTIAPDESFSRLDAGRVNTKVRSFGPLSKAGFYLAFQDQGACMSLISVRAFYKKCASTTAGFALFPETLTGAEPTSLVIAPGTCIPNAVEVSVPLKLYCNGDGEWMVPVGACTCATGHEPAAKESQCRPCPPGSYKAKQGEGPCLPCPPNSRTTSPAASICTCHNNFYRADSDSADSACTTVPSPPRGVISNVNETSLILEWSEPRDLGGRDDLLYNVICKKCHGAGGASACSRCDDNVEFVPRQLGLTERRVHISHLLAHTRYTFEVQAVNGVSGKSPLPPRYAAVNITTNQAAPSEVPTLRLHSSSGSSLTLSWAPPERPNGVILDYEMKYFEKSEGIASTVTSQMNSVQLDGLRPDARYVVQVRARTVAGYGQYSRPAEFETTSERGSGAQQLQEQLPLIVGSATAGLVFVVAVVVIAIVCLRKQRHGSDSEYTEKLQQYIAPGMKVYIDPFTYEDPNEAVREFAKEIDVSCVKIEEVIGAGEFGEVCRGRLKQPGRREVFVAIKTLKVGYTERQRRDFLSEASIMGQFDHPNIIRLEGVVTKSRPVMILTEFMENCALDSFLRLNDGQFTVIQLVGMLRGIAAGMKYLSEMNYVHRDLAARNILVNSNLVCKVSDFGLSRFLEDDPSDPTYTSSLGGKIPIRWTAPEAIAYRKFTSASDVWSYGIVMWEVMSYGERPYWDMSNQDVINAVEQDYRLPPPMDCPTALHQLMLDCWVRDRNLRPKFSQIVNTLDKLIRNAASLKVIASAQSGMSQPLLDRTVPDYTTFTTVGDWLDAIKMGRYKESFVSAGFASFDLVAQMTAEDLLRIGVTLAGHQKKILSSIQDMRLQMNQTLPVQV

[13] = target: T3, Ephrin type-B receptor 3 (Homo sapiens); conditions: at 1 µM
[14] = target: T4, Ephrin type-B receptor 4 (Homo sapiens) (UniProt P54760); conditions: at 0.1 µM
T4 sequence (whole entry): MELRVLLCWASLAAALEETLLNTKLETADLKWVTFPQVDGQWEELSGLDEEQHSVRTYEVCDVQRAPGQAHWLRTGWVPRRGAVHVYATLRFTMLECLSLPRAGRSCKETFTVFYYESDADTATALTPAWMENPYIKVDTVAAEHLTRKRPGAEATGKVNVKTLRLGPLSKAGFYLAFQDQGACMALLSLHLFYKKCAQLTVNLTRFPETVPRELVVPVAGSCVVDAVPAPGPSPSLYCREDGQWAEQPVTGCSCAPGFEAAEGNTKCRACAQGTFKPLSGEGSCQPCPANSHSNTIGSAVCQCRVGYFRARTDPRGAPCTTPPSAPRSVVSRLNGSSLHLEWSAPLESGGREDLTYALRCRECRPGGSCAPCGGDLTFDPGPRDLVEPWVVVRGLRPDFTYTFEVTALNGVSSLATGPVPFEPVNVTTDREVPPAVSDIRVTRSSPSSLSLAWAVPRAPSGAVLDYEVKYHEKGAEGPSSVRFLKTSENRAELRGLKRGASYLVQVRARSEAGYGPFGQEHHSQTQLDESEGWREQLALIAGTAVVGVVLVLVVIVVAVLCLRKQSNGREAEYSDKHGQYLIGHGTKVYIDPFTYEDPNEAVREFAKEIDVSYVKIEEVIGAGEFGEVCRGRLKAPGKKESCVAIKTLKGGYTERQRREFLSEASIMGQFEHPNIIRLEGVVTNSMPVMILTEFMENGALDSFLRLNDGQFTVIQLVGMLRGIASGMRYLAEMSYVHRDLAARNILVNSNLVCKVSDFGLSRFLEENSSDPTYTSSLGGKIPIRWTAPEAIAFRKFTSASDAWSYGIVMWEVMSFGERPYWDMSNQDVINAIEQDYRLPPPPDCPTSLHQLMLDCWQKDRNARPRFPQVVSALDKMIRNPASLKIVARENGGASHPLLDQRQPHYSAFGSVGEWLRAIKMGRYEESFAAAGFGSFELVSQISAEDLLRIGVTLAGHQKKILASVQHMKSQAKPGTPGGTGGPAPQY

[15] = target: T4, Ephrin type-B receptor 4 (Homo sapiens); conditions: at 1 µM
[16] = target: Receptor tyrosine-protein kinase erbB-2 (Homo sapiens) (UniProt P04626); conditions: at 0.1 µM
[17] = target: Receptor tyrosine-protein kinase erbB-2 (Homo sapiens) (UniProt P04626); conditions: at 1 µM
[18] = target: Receptor tyrosine-protein kinase erbB-4 (Homo sapiens) (UniProt Q15303); conditions: at 0.1 µM
[19] = target: Receptor tyrosine-protein kinase erbB-4 (Homo sapiens) (UniProt Q15303); conditions: at 1 µM
[20] = target: Tyrosine-protein kinase Fer (Homo sapiens) (UniProt P16591); conditions: at 0.1 µM;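 further: reported figures are averaged percent inhibition of FER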

Chain of Epidermal growth factor receptor (Homo sapiens), P00533 [L858R,T790M] (P00533 whole entry T790M/L858R, looked up): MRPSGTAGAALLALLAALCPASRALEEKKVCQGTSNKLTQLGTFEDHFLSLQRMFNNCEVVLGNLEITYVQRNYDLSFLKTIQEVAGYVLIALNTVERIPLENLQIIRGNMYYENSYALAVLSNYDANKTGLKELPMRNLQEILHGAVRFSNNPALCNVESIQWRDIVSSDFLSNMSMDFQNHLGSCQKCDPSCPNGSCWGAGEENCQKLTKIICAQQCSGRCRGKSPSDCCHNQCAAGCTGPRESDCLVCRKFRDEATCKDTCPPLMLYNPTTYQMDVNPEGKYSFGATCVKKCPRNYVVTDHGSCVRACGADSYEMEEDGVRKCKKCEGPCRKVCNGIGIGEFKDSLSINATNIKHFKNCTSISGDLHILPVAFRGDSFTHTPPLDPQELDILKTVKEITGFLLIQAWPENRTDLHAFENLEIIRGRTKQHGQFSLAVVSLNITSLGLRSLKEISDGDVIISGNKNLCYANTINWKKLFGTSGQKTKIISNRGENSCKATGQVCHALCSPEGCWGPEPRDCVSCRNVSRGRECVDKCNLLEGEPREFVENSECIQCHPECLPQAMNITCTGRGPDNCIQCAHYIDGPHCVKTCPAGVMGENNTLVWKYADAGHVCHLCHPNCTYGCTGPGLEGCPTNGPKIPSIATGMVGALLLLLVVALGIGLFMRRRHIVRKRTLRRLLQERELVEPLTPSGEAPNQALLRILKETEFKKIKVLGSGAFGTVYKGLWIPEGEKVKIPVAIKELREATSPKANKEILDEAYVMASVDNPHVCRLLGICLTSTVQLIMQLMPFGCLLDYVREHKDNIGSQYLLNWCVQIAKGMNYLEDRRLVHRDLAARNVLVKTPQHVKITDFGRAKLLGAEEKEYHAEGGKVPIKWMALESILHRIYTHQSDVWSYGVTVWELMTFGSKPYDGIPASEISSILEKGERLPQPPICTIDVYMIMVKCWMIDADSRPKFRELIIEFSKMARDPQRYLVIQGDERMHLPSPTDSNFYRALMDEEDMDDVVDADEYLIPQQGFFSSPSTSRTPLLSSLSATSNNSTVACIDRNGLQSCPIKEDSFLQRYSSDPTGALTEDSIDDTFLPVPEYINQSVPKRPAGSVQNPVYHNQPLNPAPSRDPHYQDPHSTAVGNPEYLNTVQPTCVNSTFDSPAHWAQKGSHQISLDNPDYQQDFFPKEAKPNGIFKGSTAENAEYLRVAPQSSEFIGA
Chain of Receptor tyrosine-protein kinase erbB-2 (Homo sapiens) (P04626 whole entry): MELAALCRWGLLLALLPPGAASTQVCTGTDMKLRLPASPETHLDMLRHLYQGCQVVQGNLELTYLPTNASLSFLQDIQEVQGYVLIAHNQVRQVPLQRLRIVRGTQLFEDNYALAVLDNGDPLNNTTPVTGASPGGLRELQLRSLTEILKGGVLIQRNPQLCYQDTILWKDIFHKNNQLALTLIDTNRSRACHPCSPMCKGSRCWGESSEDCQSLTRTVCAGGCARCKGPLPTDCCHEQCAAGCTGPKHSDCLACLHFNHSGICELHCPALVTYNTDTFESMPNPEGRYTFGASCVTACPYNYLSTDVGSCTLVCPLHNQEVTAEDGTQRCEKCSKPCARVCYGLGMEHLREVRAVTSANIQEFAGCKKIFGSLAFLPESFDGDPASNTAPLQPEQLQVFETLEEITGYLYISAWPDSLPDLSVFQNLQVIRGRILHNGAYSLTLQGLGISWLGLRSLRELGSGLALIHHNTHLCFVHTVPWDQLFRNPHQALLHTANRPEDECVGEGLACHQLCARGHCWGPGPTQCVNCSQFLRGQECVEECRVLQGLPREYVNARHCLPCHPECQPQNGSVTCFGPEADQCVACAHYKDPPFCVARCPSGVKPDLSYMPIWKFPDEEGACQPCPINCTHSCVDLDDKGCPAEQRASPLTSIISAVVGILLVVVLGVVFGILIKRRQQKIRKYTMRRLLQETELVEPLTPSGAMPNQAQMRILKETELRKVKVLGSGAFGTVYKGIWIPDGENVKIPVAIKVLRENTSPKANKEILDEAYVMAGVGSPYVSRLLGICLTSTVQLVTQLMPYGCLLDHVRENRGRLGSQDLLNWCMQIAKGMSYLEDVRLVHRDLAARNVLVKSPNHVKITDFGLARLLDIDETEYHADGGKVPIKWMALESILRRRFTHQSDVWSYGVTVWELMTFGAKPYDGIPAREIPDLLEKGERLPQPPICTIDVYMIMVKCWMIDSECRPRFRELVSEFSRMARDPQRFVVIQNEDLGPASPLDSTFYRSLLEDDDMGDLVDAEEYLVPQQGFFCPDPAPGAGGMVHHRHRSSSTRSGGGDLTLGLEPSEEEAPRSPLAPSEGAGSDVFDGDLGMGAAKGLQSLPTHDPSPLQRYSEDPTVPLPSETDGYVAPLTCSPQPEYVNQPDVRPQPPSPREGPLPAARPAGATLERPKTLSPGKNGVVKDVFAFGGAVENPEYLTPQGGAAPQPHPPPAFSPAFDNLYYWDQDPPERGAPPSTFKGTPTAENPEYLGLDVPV
Chain of Ephrin type-A receptor 2 (Homo sapiens) (P29317 whole entry): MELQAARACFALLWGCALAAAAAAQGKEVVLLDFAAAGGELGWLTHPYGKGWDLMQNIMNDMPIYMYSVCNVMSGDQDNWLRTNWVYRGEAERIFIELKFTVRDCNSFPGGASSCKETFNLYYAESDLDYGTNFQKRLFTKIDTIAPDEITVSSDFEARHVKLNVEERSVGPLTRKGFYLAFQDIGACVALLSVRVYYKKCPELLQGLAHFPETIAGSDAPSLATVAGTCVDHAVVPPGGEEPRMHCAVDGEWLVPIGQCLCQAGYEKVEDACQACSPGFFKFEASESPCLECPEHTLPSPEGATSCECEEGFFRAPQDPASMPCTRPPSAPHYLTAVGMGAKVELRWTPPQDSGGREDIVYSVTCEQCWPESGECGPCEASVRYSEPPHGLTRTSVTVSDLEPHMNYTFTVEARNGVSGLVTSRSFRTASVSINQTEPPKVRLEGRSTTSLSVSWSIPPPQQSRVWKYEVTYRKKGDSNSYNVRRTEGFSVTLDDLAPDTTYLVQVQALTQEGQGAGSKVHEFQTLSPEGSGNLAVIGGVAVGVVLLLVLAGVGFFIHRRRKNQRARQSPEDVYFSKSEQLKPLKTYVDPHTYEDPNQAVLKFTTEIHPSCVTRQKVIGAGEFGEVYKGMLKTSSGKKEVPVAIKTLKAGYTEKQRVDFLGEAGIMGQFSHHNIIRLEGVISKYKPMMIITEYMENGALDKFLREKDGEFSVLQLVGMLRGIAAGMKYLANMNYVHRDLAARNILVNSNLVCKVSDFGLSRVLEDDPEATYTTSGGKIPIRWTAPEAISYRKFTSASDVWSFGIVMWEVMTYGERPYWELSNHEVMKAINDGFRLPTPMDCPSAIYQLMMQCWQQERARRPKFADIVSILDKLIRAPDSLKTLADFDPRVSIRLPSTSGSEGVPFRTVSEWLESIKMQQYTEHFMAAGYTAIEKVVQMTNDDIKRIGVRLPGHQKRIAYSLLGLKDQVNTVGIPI
Chain of Ephrin type-A receptor 4 (Homo sapiens) (P54764 whole entry): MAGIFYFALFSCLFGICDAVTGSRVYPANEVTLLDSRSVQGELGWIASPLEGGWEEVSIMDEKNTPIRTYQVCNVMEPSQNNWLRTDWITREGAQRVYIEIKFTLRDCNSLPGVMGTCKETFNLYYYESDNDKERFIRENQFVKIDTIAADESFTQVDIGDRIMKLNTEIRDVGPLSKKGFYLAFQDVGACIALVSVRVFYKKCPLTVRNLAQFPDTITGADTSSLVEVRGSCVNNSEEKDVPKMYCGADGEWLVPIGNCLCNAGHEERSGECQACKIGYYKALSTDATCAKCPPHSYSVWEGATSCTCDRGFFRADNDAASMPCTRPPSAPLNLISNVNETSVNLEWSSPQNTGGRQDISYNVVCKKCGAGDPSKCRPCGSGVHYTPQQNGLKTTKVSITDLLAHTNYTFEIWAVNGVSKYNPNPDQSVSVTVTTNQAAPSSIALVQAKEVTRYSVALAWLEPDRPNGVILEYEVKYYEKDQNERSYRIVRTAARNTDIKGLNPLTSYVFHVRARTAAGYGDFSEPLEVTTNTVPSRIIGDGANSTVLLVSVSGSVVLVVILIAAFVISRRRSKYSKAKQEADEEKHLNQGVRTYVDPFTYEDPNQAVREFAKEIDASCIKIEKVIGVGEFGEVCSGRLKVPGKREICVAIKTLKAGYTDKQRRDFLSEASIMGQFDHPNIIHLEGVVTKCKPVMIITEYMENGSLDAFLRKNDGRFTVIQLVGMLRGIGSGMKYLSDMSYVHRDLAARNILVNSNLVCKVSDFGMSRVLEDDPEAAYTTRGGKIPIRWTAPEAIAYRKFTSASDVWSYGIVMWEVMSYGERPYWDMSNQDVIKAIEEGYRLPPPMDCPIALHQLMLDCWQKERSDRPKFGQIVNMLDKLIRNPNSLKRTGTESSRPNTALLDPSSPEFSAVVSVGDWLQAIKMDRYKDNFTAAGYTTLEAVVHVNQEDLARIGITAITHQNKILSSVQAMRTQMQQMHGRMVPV

SMILES	inhibition [1] [%]	inhibition [2] [%]	inhibition [3] [%]	inhibition [4] [%]	inhibition [5] [%]	inhibition [6] [%]	inhibition [7] [%]	inhibition [8] [%]	inhibition [9] [%]	inhibition [10] [%]	inhibition [11] [%]	inhibition [12] [%]	inhibition [13] [%]	inhibition [14] [%]	inhibition [15] [%]	inhibition [16] [%]	inhibition [17] [%]	inhibition [18] [%]	inhibition [19] [%]	inhibition [20] [%]
CCn1c(-c2nonc2N)nc2c(C#CC(C)(C)O)nc(CN3CCCC3)cc21	-1.46	-1.08	0.28	-1.52	-2.75	-2.69	1.11	-7.89	-5.06	-4.91	-4.07	2.42	-2.06	1.15	0.96	-1.45	-6.25	3.95	-0.29	-1.64
COc1ccc(-c2nn3ncccc3c2-c2ccnc(Nc3ccc(Cl)c(C(F)(F)F)c3)n2)cc1	3.31	0.9	4.78	0.97	0.97	3.2	3.4	6.57	10.2	3.9	10	3.56	4.88	3.3	-0.34	3.66	7.66	16	51.5	1.3
COc1ccccc1Nc1ncc(-c2ccccc2)o1	2.18	1.54	1.28	2.74	1.76	2.8	4.86	7.21	12.8	7.35	10.8	2.82	3.43	1.6	5.33	0.38	6.93	8.18	15.7	4.02

From ChEMBL document CHEMBL1961873, “Compounds: GSK PKIS; Assays: Nanosyn kinase panel” (2012)
